“And” between values parts separate entries of the source, which are not always exact repeats. Identical values can stand only once. The source made the active and inactive calls.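 How the source made its calls, unless noted: active means inhibition at or above 50% relative to wild type and mutant plate controls; inactive means inhibition below 50%.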

Experiment [1] is described as follows: inhibitors of TNFa-induced NFkB p65 translocation, primary screen, imaging, HUVEC, MLSMR starter and 10KST1 sets (AID 438;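 active means inhibition above 20% together with a positive visual image hit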;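 further: compound added about 3h40 before a 20 min TNFalpha stimulation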;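 on inhibition: signal is the nuclear over cytoplasmic p65 intensity ratio per well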). Conditions: HUVEC TNFa-induced p65 nuclear translocation; cell count: measured here: nuclei count (cytotoxicity indicator), at 2.08 µM; inhibition: at 2 µM, stronger effect = higher value, 0% TNFa-plus-vehicle, 100% no-TNFa wells.
Experiment [2] is described as follows: reduction of polyQ htt aggregates in cells – imaging, exon1htt(103Q)mCFP cells, high-content imaging, primary screen (AID 483;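 active means visual image review flags a hit and inhibition of aggregation exceeds 20%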;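 further: compound exposure lasted 3 days before fixation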;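 on nuclei count: percent of the per-plate median nuclei count of sample wells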). To be noted: exon1htt(103Q)mCFP cell line, aggregate imaging, at 2 µM; inhibition of aggregation: stronger effect = higher value; nuclei count: measured here: cell count, toxicity.
A short description of experiment [3]: endothelial E-selectin expression blockers – imaging, HUVEC, immunofluorescence, MLSMR starter and 10KST1 sets, primary screen (AID 487;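 active means visually confirmed hit in the image check and inhibition above 20%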;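 on inhibition: signal is fraction of cell area covered by stained E-selectin grains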;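 on nuclei count: 100% = median nuclei count of all wells on the same plate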). Conditions: HUVEC TNFalpha-induced E-selectin immunofluorescence imaging, at 2 µM; inhibition: stronger effect = higher value; nuclei count: measured here: cell number, toxicity.
Experiment [4] can be described thus: Primary imaging screen for DUSP6 inhibitors that restore phospho-Erk in transfected HeLa cells, chemical complementation (AID 609;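 active means compounds giving at least 50% inhibition in the cell-based MKP-3 phosphatase rescue imaging test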;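 on inhibition: phospho-Erk level distribution per well compared with pooled transfected vehicle control wells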). Conditions: HeLa MKP-3 transfected, phospho-Erk imaging KS statistic, at 10 µM, cells stimulated with TPA for 15 min.
Experiment [5] deals with Dual specificity protein phosphatase 6 (Homo sapiens) (UniProt Q16828). Described as above. To be noted: HeLa MKP-3 transfected, phospho-Erk imaging KS statistic; at 10 µM; stronger effect = higher value; cells stimulated with TPA for 15 min.
The target of experiment [6] is Voltage-gated potassium channel subunit beta-2 (Rattus norvegicus) (UniProt P62483). Briefly: inhibitors of rat Kvbeta2 reductase activity – biochemical, NADPH fluorescence, primary screen (AID 622;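 active means fluorescence slope higher than the sample average by over 3 SD, cut at about -0.22 in these data, passing the limit was not always enough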;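 further: slope of raw intensity against log time taken from 70 to 1610 s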). Conditions: recombinant KvBeta, 4-cyanobenzaldehyde reduction, at 10 µM, stronger effect = higher value.
The target is the same in experiment [7]. Kind of experiment: enhancers of rat Kvbeta2 NADPH turnover – biochemical, NADPH fluorescence, primary screen (AID 623;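 active means NADPH fluorescence slope more negative than the mean of all samples by about 3 SD, 99.7% confidence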;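 further: fluorescence intensity change per second fitted from 20 to 320 s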). To be noted: Recombinant KvBeta, NADPH fluorescence decrease slope, 10 min; at 10 µM; stronger effect = lower value.
For experiment [8], the target named is Alpha-2C adrenergic receptor (Homo sapiens) (UniProt P18825). Briefly: compounds altering alpha2C-coupled GIRK flux – cell-based, HEK293 alpha2C/GIRK1/2, thallium flux, primary screen (AID 624;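 active means fluorescence slope after compound addition differing from the mean of all screened samples at 99.7% confidence, in either direction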;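 further: slope of fluorescence ratio to pre-addition baseline per second over 15 to 24 s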). To be noted: thallium flux BTC fluorescence, at 10 µM, actives lie on both sides.
Experiment [9] can be described thus: inhibitors of larval lipid processing in zebrafish, primary screen, whole organism, PED6 fluorescence, gall bladder and intestine (AID 686;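 active means a full or partial loss of lipid-probe fluorescence in the fish gall bladder, intestine or both, judged by eye; inactive means no fluorescence loss, or compound toxic to the fish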;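 further: larvae 5 to 7 days old with five fish per well; signal comes from phospholipase A2 cleavage of quenched PED6 carried via bile; overnight exposure to compound and PED6 before scoring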). To be noted: Zebrafish larvae PED6 lipid processing, fluorescence scoring; screened at 20 µM (by protocol).
Experiment [10] in a line: loss of swimming-algae plug formation – whole organism, Chlamydomonas reinhardtii, WT vs cilia-less mutant, absorbance, 96-well, primary screen (AID 463189).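 Further: 0% = wild type cc124 cells in DMSO and 100% = ciliumless bld1 mutant cells.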 Conditions: Chlamydomonas reinhardtii gravitaxis, OD600 absorbance, 2 days; at 10 µM; stronger effect = higher value.
The nature of experiment [11]: blockers of RIG-like receptor reporter activation – cell-based, Sendai virus stimulus, luciferase, 10K MLSCN set, TLR/RLR signaling modifier project, primary screen (AID 602276;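 active means inhibition at or above 50% at 10 µM; inactive means inhibition below 50%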;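 further: firefly luciferase from ISG56 promoter only with Renilla not read in this screen; 0% = Sendai virus plus DMSO and 100% = medium plus DMSO without virus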). Conditions: HEK293 RL24 IRF3 luciferase reporter, at 10 µM, stronger effect = higher value. A general note: A reporter such as luciferase makes a cellular process visible.
Experiment [12] is described as follows: TLR3 IRF3 reporter activation blockers – cell-based, poly I:C stimulus, luciferase, 10K MLSCN set, primary screen (AID 602277;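 active means inhibition of the reporter signal at or above 50%; inactive means inhibition below 50%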). Conditions: HEK293-TLR3 RL24 IRF3 luciferase reporter, at 10 µM, stronger effect = higher value.
The target in experiment [13] is Muscarinic acetylcholine receptor M4 (Homo sapiens) (UniProt P08173). Kind of experiment: M4-linked GIRK flux change, two-sided – cell-based, HEK293 M4/GIRK, thallium flux, BTC-AM, M4 allosteric agonist project, primary screen (AID 625;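 active means fluorescence slope after compound addition differing from the mean of all tested samples at 99.7% confidence, mostly higher but some lower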;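 further: thallium influx through GIRK channels coupled to M4 in HEK293 cells with BTC-AM dye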). Conditions: at 10 µM, actives lie on both sides.
[14] abbreviates: measured here: cell density z-score.
Setting [15] is: measured here: nuclear c-Myc green intensity z-score.
Setting [16] is: measured here: nuclear pErk red intensity z-score, stronger effect = higher value.

Dual specificity protein phosphatase 6 (Homo sapiens), sequence (Q16828 whole entry, looked up): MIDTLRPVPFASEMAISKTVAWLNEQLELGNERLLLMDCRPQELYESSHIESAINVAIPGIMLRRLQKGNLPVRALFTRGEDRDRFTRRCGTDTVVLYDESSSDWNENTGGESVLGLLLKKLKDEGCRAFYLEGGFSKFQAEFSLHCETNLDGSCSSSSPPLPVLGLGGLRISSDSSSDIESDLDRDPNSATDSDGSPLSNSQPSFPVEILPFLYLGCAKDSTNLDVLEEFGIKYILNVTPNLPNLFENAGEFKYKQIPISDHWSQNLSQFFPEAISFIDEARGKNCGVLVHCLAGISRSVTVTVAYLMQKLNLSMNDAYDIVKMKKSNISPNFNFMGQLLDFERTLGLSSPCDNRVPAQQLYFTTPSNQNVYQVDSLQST
Voltage-gated potassium channel subunit beta-2 (Rattus norvegicus), sequence (P62483 whole entry, looked up): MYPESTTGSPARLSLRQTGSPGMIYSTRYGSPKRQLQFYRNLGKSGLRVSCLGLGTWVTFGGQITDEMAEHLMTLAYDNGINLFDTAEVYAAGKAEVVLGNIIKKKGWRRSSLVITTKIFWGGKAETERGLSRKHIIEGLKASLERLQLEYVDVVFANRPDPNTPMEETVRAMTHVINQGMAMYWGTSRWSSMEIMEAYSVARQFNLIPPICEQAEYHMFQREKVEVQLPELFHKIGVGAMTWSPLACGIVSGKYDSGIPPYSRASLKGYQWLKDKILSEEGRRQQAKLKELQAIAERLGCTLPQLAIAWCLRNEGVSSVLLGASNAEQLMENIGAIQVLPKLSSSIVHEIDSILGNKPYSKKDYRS
Alpha-2C adrenergic receptor (Homo sapiens), sequence (P18825 whole entry, looked up): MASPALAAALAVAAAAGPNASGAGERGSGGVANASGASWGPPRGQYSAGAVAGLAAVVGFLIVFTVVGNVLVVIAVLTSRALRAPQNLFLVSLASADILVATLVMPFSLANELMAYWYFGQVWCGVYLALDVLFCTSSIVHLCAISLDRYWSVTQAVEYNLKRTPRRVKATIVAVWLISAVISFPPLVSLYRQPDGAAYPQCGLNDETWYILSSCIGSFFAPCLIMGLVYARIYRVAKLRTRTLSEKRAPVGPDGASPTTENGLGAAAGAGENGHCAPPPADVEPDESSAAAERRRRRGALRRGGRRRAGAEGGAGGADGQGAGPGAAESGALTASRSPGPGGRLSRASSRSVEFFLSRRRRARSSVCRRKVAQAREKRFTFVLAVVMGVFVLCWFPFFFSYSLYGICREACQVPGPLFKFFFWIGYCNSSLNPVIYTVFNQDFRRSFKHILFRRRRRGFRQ
Muscarinic acetylcholine receptor M4 (Homo sapiens), sequence (P08173 whole entry, looked up): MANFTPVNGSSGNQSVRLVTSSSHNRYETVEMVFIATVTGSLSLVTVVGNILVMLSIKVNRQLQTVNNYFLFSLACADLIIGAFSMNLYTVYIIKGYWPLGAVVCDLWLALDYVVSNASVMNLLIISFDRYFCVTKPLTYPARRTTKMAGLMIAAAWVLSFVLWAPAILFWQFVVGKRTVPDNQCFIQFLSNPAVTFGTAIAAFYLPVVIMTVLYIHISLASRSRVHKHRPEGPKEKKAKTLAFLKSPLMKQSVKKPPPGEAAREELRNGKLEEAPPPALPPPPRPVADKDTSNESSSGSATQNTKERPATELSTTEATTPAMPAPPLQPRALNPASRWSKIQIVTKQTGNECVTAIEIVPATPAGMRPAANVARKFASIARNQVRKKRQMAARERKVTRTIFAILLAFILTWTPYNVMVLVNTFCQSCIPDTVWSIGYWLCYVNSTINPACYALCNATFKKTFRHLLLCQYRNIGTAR

For `CCOC(=O)c1c(C)n(C)c2ccc(O)c(S(=O)(=O)c3ccccc3)c12`, the cell count in [1] came to 278. Besides, the inhibition is -3.6% (inactive) in [1]; -19.6% (inactive) in [3]; -8.76% (inactive) in experiment [5]; -15.5% (inactive) in experiment [10]; 21.8% (inactive) in [11]; 27% (inactive) in experiment [12]. Moreover, in [2], the inhibition of aggregation was -0.2% (inactive). Besides, the nuclei count turned out to be 103% in experiment [2] and 109% in [3]. Moreover, the z-score in [4] (setting [14]) is -0.746; in experiment [4] (setting [15]), 0.777; in [4] (setting [16]), 1.13. Further, the fluorescence slope in experiment [6] was -0.458 (inactive). For the same molecule, the NADPH fluorescence slope in experiment [7] is -0.000154 (inactive). The slope in [8] is 0.00656 (inactive). Also, the call in experiment [9] was inactive.
Turning to `O=C(NO)c1ccccc1O`, in experiment [1], the cell count worked out at 594. The inhibition in experiment [1] was 1.9% (inactive); in [3], -35.8% (inactive); in experiment [5], 5.79% (inactive); in [10] it was -11.3% (inactive); in experiment [11] it was 5.89% (inactive); in experiment [12] it was 19.5% (inactive). Further, in [2], the inhibition of aggregation is -2.3% (inactive). For the same molecule, the nuclei count came out at 103% in experiment [2] and 102% in experiment [3]. Moreover, the z-score in experiment [4] (setting [14]) is -0.325; in [4] (setting [15]), -0.0884; in [4] (setting [16]) it was -1.2. Besides, the fluorescence slope in experiment [6] is -0.458 (inactive). Besides, the NADPH fluorescence slope in experiment [7] was -2.4e-05 (inactive). In addition, in [8], the slope was 0.00615 (inactive). Further, in [9], the molecule was classed as inactive.
With `Cn1c(-n2c(-c3ccco3)nc3ccccc3c2=O)nc2ccccc21`, the cell count in experiment [1] was determined as 589. The inhibition is -10.5% (inactive) in [1]; -8.3% (inactive) in experiment [3]; 8.31% (inactive) in [5]; 9.97% (inactive) in experiment [10]; 20.8% (inactive) in experiment [11]; 6.14% (inactive) in experiment [12]. Moreover, the inhibition of aggregation in [2] was 32% (inactive). Further, the nuclei count is 109% in experiment [2] and 126% in experiment [3]. In addition, the z-score in experiment [4] (setting [14]) was 0.944; in experiment [4] (setting [15]), 0.431; in experiment [4] (setting [16]), -0.392. For the same molecule, in experiment [6], the fluorescence slope is -0.351 (inactive). Also, the NADPH fluorescence slope in experiment [7] was -6.3e-06 (inactive). Further, the slope in experiment [8] is 0.00557 (inactive). Besides, the result in experiment [9] was inactive.
On to `COc1ccc(CCN(C)CCCC(C#N)(c2cc(OC)c(OC)c(OC)c2)C(C)C)cc1OC` (stereo unspecified), for which the cell count in [1] was determined as 602. Further, the inhibition was 1.1% (inactive) in [1]; -34.1% (inactive) in experiment [3]; 30.1% (inactive) in experiment [5]; 4.56% (inactive) and -3.63% (inactive) in experiment [10]; 3.72% (inactive) in [11]; 17% (inactive) in experiment [12]. In addition, in experiment [2], the inhibition of aggregation was 6% (inactive). For the same molecule, the values for the nuclei count in [2] and in experiment [3] were 88.6% and 114%, respectively. In addition, the z-score in experiment [4] (setting [14]) is 2.13; in [4] (setting [15]) it was 0.829; in experiment [4] (setting [16]), -0.736. In [6], the fluorescence slope is -0.466 (inactive). The NADPH fluorescence slope in experiment [7] is -1e-05 (inactive). Besides, the slope in experiment [8] is 0.00502 (inactive). Further, in [9], the outcome was inactive.
For `Nc1cccc(C(=O)O)c1`, in [1], the cell count amounted to 563. In addition, the inhibition in [1] is 3.8% (inactive); in experiment [3] it was -31.1% (inactive); in [5], 12.4% (inactive); in [10] it was -1.48% (inactive); in experiment [11] it was 9.57% (inactive); in [12], 34.4% (inactive). Further, the inhibition of aggregation in [2] is 28.2% (inactive). Moreover, the figures for the nuclei count in [2] and in experiment [3] were 59% and 97.4%, respectively. The z-score in experiment [4] (setting [14]) is 1.14; in experiment [4] (setting [15]), 0.242; in experiment [4] (setting [16]) it was -0.0201. The fluorescence slope in experiment [6] is -0.462 (inactive). Besides, the NADPH fluorescence slope in experiment [7] is -4.9e-05 (inactive). Besides, the slope in experiment [8] is 0.00577 (inactive). Also, the molecule was called inactive in experiment [9].
Turning to `COc1ccc(Cn2c(CCCO)nc3ccccc32)cc1OC`, the cell count in experiment [1] worked out at 577. For the same molecule, the inhibition is -7.7% (inactive) in [1]; -84% (inactive) in [3]; -5.89% (inactive) in [5]; 2.72% (inactive) in experiment [10]; 13.3% (inactive) in experiment [11]; 22.4% (inactive) in [12]. Moreover, the inhibition of aggregation in [2] was -17% (inactive). Also, the nuclei count in experiment [2] was 105%; in experiment [3], 122%. For the same molecule, the figures for the z-score in [4] (setting [14]), in [4] (setting [15]) and in [4] (setting [16]) were -0.981, 1.12 and 1.14, respectively. Moreover, the fluorescence slope in experiment [6] is -0.412 (inactive). For the same molecule, in experiment [7], the NADPH fluorescence slope was -4.3e-05 (inactive). The slope in experiment [8] is 0.0064 (inactive). In experiment [9], the call was inactive.
Take `CCOC(=O)c1ccc(-n2c(=O)[nH]c3ccccc3c2=O)cc1`: the cell count in experiment [1] turned out to be 443. Moreover, the inhibition is -3.4% (inactive) in experiment [1]; -140% (inactive) in experiment [3]; 11.4% (inactive) in [5]; 9.26% (inactive) in experiment [10]; -16.9% (inactive) in [11]; -29.3% (inactive) in [12]. Moreover, the inhibition of aggregation in experiment [2] is 7.1% (inactive). Moreover, the nuclei count in experiment [2] is 80%; in [3] it was 136%. For the same molecule, the z-score is -0.719 in experiment [4] (setting [14]), -0.246 in [4] (setting [15]) and 0.316 in experiment [4] (setting [16]). Besides, the fluorescence slope in [6] is -0.415 (inactive). Further, the NADPH fluorescence slope in experiment [7] was -5.7e-05 (inactive). Further, in [8], the slope was 0.00476 (inactive). For the same molecule, the molecule was classed as inactive in [9].
Regarding `COCCNc1oc(-c2ccc(C)cc2)nc1C#N`, the cell count in experiment [1] was 405. Besides, the inhibition in [1] was 1.6% (inactive); in [3] it was -23.4% (inactive); in experiment [5] it was 18.2% (inactive); in experiment [10], 4.66% (inactive); in experiment [11], -24.8% (inactive); in experiment [12] it was -85.8% (inactive). In [2], the inhibition of aggregation was 12.5% (inactive). The nuclei count was 88.9% in experiment [2] and 129% in experiment [3]. Moreover, the z-score is -0.898 in experiment [4] (setting [14]), 0.297 in experiment [4] (setting [15]) and 1.87 in [4] (setting [16]). Moreover, the fluorescence slope is -0.461 (inactive) in experiment [6] and 0.00552 (inactive) in [13]. The NADPH fluorescence slope in experiment [7] is -5.9e-05 (inactive). Besides, the slope in experiment [8] was 0.00692 (inactive). Also, in experiment [9], the outcome was inactive.
Turning to `Cn1c(=O)c2c(ncn2CCO)n(C)c1=O`, the cell count in experiment [1] stood at 575. Also, the inhibition in [1] is 3.2% (inactive); in experiment [3] it was -46.8% (inactive); in experiment [5] it was 1.38% (inactive); in experiment [10] it was -9.91% (inactive); in [11] it was 14.7% (inactive); in [12], 34.5% (inactive). Besides, in experiment [2], the inhibition of aggregation is -12.9% (inactive). Besides, the nuclei count in experiment [2] was 102%; in experiment [3], 114%. Further, the z-score is -1.46 in experiment [4] (setting [14]), -1.4 in experiment [4] (setting [15]) and -0.23 in experiment [4] (setting [16]). Further, the fluorescence slope in [6] is -0.45 (inactive). Further, in experiment [7], the NADPH fluorescence slope is -4.4e-05 (inactive). Besides, the slope in experiment [8] is 0.00454 (inactive). For the same molecule, the result in experiment [9] was inactive.
For `COc1ccc(C2CC(=O)C(C=NCCN3CCOCC3)=C(O)C2)cc1` (stereo unspecified), the cell count in experiment [1] came to 379. Moreover, the inhibition in [1] is -8.5% (inactive); in [3], -118% (inactive); in experiment [5], -5.62% (inactive); in experiment [10], 7.09% (inactive); in experiment [11], 14.9% (inactive); in experiment [12], 20.5% (inactive). Moreover, in [2], the inhibition of aggregation is 0.1% (inactive). The nuclei count in [2] turned out to be 106%; in experiment [3] it was 138%. The figures for the z-score in experiment [4] (setting [14]), in experiment [4] (setting [15]) and in [4] (setting [16]) were 0.329, 0.663 and -0.587, respectively. For the same molecule, the fluorescence slope in experiment [6] was -0.354 (inactive). In addition, the NADPH fluorescence slope in experiment [7] is 9.4e-06 (inactive). For the same molecule, in [8], the slope is 0.00492 (inactive). Besides, the molecule was called inactive in experiment [9].

The inhibition is the change of the read-out against control, counted positive when it falls.

(Values after PubChem BioAssay.)
